Assay results taken from PubChem BioAssay.
Several values for one entry are separate records, joined by “and”; a condition that tells them apart may be missing. Equal values may be shown once. Activity calls are given as the source filed them.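 How the source made its calls, unless noted: active means inhibition at or above 50% relative to wild type and mutant plate controls; inactive means inhibition below 50%.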

What was measured:
[1] = inhibitors of TNFa-induced NFkB p65 translocation, primary screen, imaging, HUVEC, MLSMR starter and 10KST1 sets (AID 438;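 active means inhibition above 20% together with a positive visual image hit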;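 further: compound added about 3h40 before a 20 min TNFalpha stimulation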;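 on inhibition: signal is the nuclear over cytoplasmic p65 intensity ratio per well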); conditions: HUVEC TNFa-induced p65 nuclear translocation; cell count: measured here: nuclei count (cytotoxicity indicator), at 2.08 µM; inhibition: at 2 µM, stronger effect = higher value, 0% TNFa-plus-vehicle, 100% no-TNFa wells
[2] = reduction of polyQ htt aggregates in cells – imaging, exon1htt(103Q)mCFP cells, high-content imaging, primary screen (AID 483;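 active means visual image review flags a hit and inhibition of aggregation exceeds 20%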;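 further: compound exposure lasted 3 days before fixation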;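 on nuclei count: percent of the per-plate median nuclei count of sample wells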); conditions: exon1htt(103Q)mCFP cell line, aggregate imaging, at 2 µM; inhibition of aggregation: stronger effect = higher value; nuclei count: measured here: cell count, toxicity
[3] = endothelial E-selectin expression blockers – imaging, HUVEC, immunofluorescence, MLSMR starter and 10KST1 sets, primary screen (AID 487;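 active means visually confirmed hit in the image check and inhibition above 20%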;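 on inhibition: signal is fraction of cell area covered by stained E-selectin grains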;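 on nuclei count: 100% = median nuclei count of all wells on the same plate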); conditions: HUVEC TNFalpha-induced E-selectin immunofluorescence imaging, at 2 µM; inhibition: stronger effect = higher value; nuclei count: measured here: cell number, toxicity
[4] = Primary imaging screen for DUSP6 inhibitors that restore phospho-Erk in transfected HeLa cells, chemical complementation (AID 609;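 active means compounds giving at least 50% inhibition in the cell-based MKP-3 phosphatase rescue imaging test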;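 on inhibition: phospho-Erk level distribution per well compared with pooled transfected vehicle control wells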); conditions: HeLa MKP-3 transfected, phospho-Erk imaging KS statistic, at 10 µM, cells stimulated with TPA for 15 min
[5] = target: Dual specificity protein phosphatase 6 (Homo sapiens) (UniProt Q16828); test: as above; conditions: HeLa MKP-3 transfected, phospho-Erk imaging KS statistic; at 10 µM; stronger effect = higher value; cells stimulated with TPA for 15 min
Chain of Dual specificity protein phosphatase 6 (Homo sapiens) (Q16828 whole entry, looked up): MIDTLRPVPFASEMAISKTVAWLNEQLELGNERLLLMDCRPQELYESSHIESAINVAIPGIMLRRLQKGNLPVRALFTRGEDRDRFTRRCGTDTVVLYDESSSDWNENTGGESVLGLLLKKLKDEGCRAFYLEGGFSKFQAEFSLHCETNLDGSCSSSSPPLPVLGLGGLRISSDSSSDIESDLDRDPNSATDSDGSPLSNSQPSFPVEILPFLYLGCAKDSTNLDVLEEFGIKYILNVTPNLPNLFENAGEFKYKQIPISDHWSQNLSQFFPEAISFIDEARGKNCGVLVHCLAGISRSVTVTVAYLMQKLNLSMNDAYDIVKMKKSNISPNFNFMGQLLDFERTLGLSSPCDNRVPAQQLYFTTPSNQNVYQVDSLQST

[6] = target: Voltage-gated potassium channel subunit beta-2 (Rattus norvegicus) (UniProt P62483); test: inhibitors of rat Kvbeta2 reductase activity – biochemical, NADPH fluorescence, primary screen (AID 622;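 active means fluorescence slope higher than the sample average by over 3 SD, cut at about -0.22 in these data, passing the limit was not always enough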;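 further: slope of raw intensity against log time taken from 70 to 1610 s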); conditions: recombinant KvBeta, 4-cyanobenzaldehyde reduction, at 10 µM, stronger effect = higher value
Chain of Voltage-gated potassium channel subunit beta-2 (Rattus norvegicus) (P62483 whole entry, looked up): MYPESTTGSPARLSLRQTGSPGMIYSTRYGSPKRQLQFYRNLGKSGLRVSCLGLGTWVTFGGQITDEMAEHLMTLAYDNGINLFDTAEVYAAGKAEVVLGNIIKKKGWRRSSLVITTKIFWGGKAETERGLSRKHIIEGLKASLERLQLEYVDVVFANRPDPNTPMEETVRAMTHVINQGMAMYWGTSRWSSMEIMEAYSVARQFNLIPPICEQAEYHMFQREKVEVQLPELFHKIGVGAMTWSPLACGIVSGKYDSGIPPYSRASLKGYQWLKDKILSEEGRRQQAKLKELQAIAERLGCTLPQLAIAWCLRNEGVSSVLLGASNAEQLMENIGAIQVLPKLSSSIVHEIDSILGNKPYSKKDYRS

[7] = target: Voltage-gated potassium channel subunit beta-2 (Rattus norvegicus) (UniProt P62483); test: enhancers of rat Kvbeta2 NADPH turnover – biochemical, NADPH fluorescence, primary screen (AID 623;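 active means NADPH fluorescence slope more negative than the mean of all samples by about 3 SD, 99.7% confidence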;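 further: fluorescence intensity change per second fitted from 20 to 320 s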); conditions: Recombinant KvBeta, NADPH fluorescence decrease slope, 10 min; at 10 µM; stronger effect = lower value
[8] = target: Alpha-2C adrenergic receptor (Homo sapiens) (UniProt P18825); test: compounds altering alpha2C-coupled GIRK flux – cell-based, HEK293 alpha2C/GIRK1/2, thallium flux, primary screen (AID 624;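 active means fluorescence slope after compound addition differing from the mean of all screened samples at 99.7% confidence, in either direction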;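 further: slope of fluorescence ratio to pre-addition baseline per second over 15 to 24 s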); conditions: thallium flux BTC fluorescence, at 10 µM, actives lie on both sides
Chain of Alpha-2C adrenergic receptor (Homo sapiens) (P18825 whole entry, looked up): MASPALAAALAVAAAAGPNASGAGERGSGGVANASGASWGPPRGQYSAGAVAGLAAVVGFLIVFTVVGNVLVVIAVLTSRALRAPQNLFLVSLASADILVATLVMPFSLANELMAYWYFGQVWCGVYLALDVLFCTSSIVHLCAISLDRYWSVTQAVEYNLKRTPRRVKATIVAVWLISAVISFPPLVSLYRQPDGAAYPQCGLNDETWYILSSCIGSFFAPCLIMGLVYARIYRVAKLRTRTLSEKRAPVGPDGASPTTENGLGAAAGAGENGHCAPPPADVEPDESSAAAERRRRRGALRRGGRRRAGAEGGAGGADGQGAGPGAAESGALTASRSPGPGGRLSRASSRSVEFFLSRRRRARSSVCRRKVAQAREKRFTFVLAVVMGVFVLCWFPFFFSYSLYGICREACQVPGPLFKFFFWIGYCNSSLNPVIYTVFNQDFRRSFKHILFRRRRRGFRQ

[9] = inhibitors of larval lipid processing in zebrafish, primary screen, whole organism, PED6 fluorescence, gall bladder and intestine (AID 686;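 active means a full or partial loss of lipid-probe fluorescence in the fish gall bladder, intestine or both, judged by eye; inactive means no fluorescence loss, or compound toxic to the fish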;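 further: larvae 5 to 7 days old with five fish per well; signal comes from phospholipase A2 cleavage of quenched PED6 carried via bile; overnight exposure to compound and PED6 before scoring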); conditions: Zebrafish larvae PED6 lipid processing, fluorescence scoring; screened at 20 µM (by protocol)
[10] = loss of swimming-algae plug formation – whole organism, Chlamydomonas reinhardtii, WT vs cilia-less mutant, absorbance, 96-well, primary screen (AID 463189); conditions: Chlamydomonas reinhardtii gravitaxis, OD600 absorbance, 2 days; at 10 µM; stronger effect = higher value;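 further: 0% = wild type cc124 cells in DMSO and 100% = ciliumless bld1 mutant cells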
[11] = blockers of RIG-like receptor reporter activation – cell-based, Sendai virus stimulus, luciferase, 10K MLSCN set, TLR/RLR signaling modifier project, primary screen (AID 602276;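 active means inhibition at or above 50% at 10 µM; inactive means inhibition below 50%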;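 further: firefly luciferase from ISG56 promoter only with Renilla not read in this screen; 0% = Sendai virus plus DMSO and 100% = medium plus DMSO without virus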); conditions: HEK293 RL24 IRF3 luciferase reporter, at 10 µM, stronger effect = higher value
[12] = TLR3 IRF3 reporter activation blockers – cell-based, poly I:C stimulus, luciferase, 10K MLSCN set, primary screen (AID 602277;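 active means inhibition of the reporter signal at or above 50%; inactive means inhibition below 50%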); conditions: HEK293-TLR3 RL24 IRF3 luciferase reporter, at 10 µM, stronger effect = higher value
[13] = measured here: cell density z-score
[14] = measured here: nuclear c-Myc green intensity z-score
[15] = measured here: nuclear pErk red intensity z-score, stronger effect = higher value

| SMILES | cell count [1] | inhibition [1] | inhibition of aggregation [2] | nuclei count [2] | inhibition [3] | nuclei count [3] | z-score [4, 13] | z-score [4, 14] | z-score [4, 15] | inhibition [5] | fluorescence slope [6] | NADPH fluorescence slope [7] | slope [8] | outcome [9] | inhibition [10] | inhibition [11] | inhibition [12] |
| --- | --- | --- | --- | --- | --- | --- | --- | --- | --- | --- | --- | --- | --- | --- | --- | --- | --- |
| c1ccc(CN(CC2=NCCN2)c2ccccc2)cc1 | 455 and 493 | 0% (inactive) and 19.7% (inactive) | 9.9% (inactive) and 6.3% (inactive) | 97.2% and 85% | -8.6% (inactive) and -65.1% (inactive) | 98.7% and 128% | 0.164 and -0.173 | 0.692 and 0.37 | -0.518 and 0.488 | 8% (inactive) and 13.3% (inactive) | -0.512 (inactive) and -0.523 (inactive) | -3e-05 (inactive) and -2.5e-05 (inactive) | 0.00381 (inactive) and 0.00497 (inactive) | inactive | -11.5% (inactive) and 25.6% (inactive) | -7.89% (inactive) and 7.92% (inactive) | 0.563% (inactive) and 36.8% (inactive) |
| CC(=O)OCC(=O)[C@@]1(O)CC[C@H]2[C@@H]3CCC4=CC(=O)C=C[C@]4(C)[C@@]3(Cl)[C@@H](Cl)C[C@@]21C | 574 | -7.2% (inactive) | -27.9% (inactive) | 64.3% | -50.9% (inactive) | 118% | 0.892 | 0.179 | 0.325 | 11.3% (inactive) | -0.484 (inactive) | -5.1e-05 (inactive) | 0.00396 (inactive) | inactive | 18.7% (inactive) | 5.49% (inactive) | 38.2% (inactive) |
| CCOC(=O)C1CCN(c2nc3ccccc3nc2C(C#N)C(=O)OCCOC)CC1 (stereo not given) | 436 | -5.7% (inactive) | 12.8% (inactive) | 81% | -67.9% (inactive) | 120% | 0.586 | 0.396 | 0.0352 | -11.5% (inactive) | -0.529 (inactive) | 2.1e-06 (inactive) | 0.00561 (inactive) | inactive | -22.9% (inactive) | 13.3% (inactive) | 3.22% (inactive) |
| C=CCn1c(SCC(=O)NC23CC4CC(CC(C4)C2)C3)nc(O)cc1=O | 629 | -3.7% (inactive) | -0.4% (inactive) | 103% | -39.7% (inactive) | 129% | -0.394 | -0.06 | 0.754 | 7.83% (inactive) | -0.532 (inactive) | -4.2e-05 (inactive) | 0.00471 (inactive) | inactive | 12.5% (inactive) | 17.8% (inactive) | 24.6% (inactive) |
| Cc1nc2ccccn2c(=O)c1CCN1CCC(C(=O)c2ccc(F)cc2)CC1 | 712 | 2.4% (inactive) | -22.1% (inactive) | 103% | -63.6% (inactive) | 126% | 2.25 | 1.22 | -0.61 | 19% (inactive) | -0.464 (inactive) | 1.2e-06 (inactive) | 0.00457 (inactive) | inactive | 0.607% (inactive) and -12.6% (inactive) | 19.4% (inactive) | 35.8% (inactive) |
| CCCCCC(=O)O[C@]1(C(C)=O)CC[C@H]2[C@@H]3CCC4=CC(=O)CC[C@]4(C)[C@H]3CC[C@@]21C | 601 | -6.9% (inactive) | 2.3% (inactive) | 104% | -58.2% (inactive) | 122% | -1.27 | -0.399 | 1.24 | 13.3% (inactive) | -0.444 (inactive) | -6.6e-05 (inactive) | 0.00545 (inactive) | inactive | 3.11% (inactive) | 0.124% (inactive) | 48% (inactive) |
| CC1(C)Cc2c(sc3c2C2=NCCN2C=N3)CO1 | 624 | -7% (inactive) | 4.2% (inactive) | 124% | -54.1% (inactive) | 139% | -0.0476 | 0.11 | -0.119 | -2.69% (inactive) | -0.328 (inactive) | -8.5e-06 (inactive) | 0.00463 (inactive) | inactive | 63.1% (active) | -17.5% (inactive) | -3.31% (inactive) |
| CCN1CCN(c2cc3c(cc2F)c(=O)c(C(=O)O)cn3C2CC2)CC1 | 605 | 1.1% (inactive) | 3.3% (inactive) | 97.3% | -41.3% (inactive) | 116% | 0.332 | 0.418 | 0.882 | -5.24% (inactive) | -0.498 (inactive) | 1.7e-06 (inactive) | 0.0049 (inactive) | inactive | -15.2% (inactive) | 1.29% (inactive) | 31.6% (inactive) |
| CN(C)CCCN1c2ccccc2Sc2ccc(Cl)cc21 | 556 | 0% (inactive) | 14.2% (inactive) | 101% | -64.8% (inactive) | 123% | 1.02 | 0.553 | -0.0543 | -0.828% (inactive) | -0.472 (inactive) | -6e-05 (inactive) | 0.00356 (inactive) | inactive | 67.6% (active) and 162% (active) | 16.5% (inactive) | 40.1% (inactive) |
| O=C(NCCO)c1cccc2c1C(=O)c1ccccc1-2 | 511 | -13.6% (inactive) | 9.3% (inactive) | 91.4% | -95.8% (inactive) | 137% | -0.677 | 1.11 | 1.88 | 7.73% (inactive) | -0.517 (inactive) | -5.1e-05 (inactive) | 0.00471 (inactive) | inactive | 31.9% (inactive) | 4.9% (inactive) | -1.91% (inactive) |
| CCC(c1c(C)n(C)n(-c2ccccc2)c1=O)c1c(C)n(C)n(-c2ccccc2)c1=O | 550 | -4.3% (inactive) | 27.5% (inactive) | 89.2% | -51.3% (inactive) | 125% | -0.849 | -0.188 | -0.348 | 3.66% (inactive) | -0.488 (inactive) | -0.000154 (inactive) | 0.00494 (inactive) | inactive | 5% (inactive) | 17.6% (inactive) | 17.1% (inactive) |
| CCOC(=O)CSC1=C(C#N)C(=O)NC(c2ccc(OC)c(OC)c2)S1 (stereo not given) | 561 | -4.2% (inactive) | 12.1% (inactive) | 88.7% | -41.1% (inactive) | 135% | -1.42 | 2.48 | 0.606 | -13.3% (inactive) | -0.509 (inactive) | -5e-05 (inactive) | 0.00555 (inactive) | inactive | -1.59% (inactive) | 12% (inactive) | 11.8% (inactive) |
| C[C@]12C[C@H](O)[C@H]3[C@@H](CCC4=CC(=O)CC[C@@]43C)[C@@H]1CC[C@@H]2C(=O)CO | 627 | -3.6% (inactive) | -21.5% (inactive) | 101% | -37.7% (inactive) | 102% | 0.905 | 0.0812 | -0.546 | 9.37% (inactive) | -0.526 (inactive) | -4.5e-06 (inactive) | 0.00481 (inactive) | inactive | 3.78% (inactive) and -16.2% (inactive) | 5.57% (inactive) | 32.8% (inactive) |
| CCN(CC)CCCC1(CN)OCCc2ccccc21 (stereo not given) | 475 | -12.9% (inactive) | -31.3% (inactive) | 86.5% | -55.8% (inactive) | 104% | 1.04 | 0.0892 | -0.524 | 17% (inactive) | -0.378 (inactive) | -6.2e-06 (inactive) | 0.00288 (inactive) | inactive | 24.5% (inactive) | 5.61% (inactive) | 50.5% (active) |
| CN(C)CCOc1ccccc1Cc1ccccc1 | 539 | 5.9% (inactive) | -17.6% (inactive) | 92.7% | -66.7% (inactive) | 118% | -0.59 | 1.74 | -0.949 | 10.2% (inactive) | -0.506 (inactive) | 2.6e-05 (inactive) | 0.00455 (inactive) | inactive | 147% (active) | 17.7% (inactive) | 43% (inactive) |
| O=C(/C=C/c1ccccc1)c1ccccc1 | 614 | -6.5% (inactive) | -4.6% (inactive) | 98.3% | -56.5% (inactive) | 113% | 0.266 | 0.631 | 0.428 | 23.2% (inactive) | -0.452 (inactive) | -2.2e-05 (inactive) | 0.0047 (inactive) | inactive | 21.2% (inactive) | -12.6% (inactive) | -54.9% (inactive) |
| CC(C)COc1nc2ccccc2nc1C(C#N)C(=O)NC1CCCCC1 (stereo not given) | 342 | -6.5% (inactive) | 11.7% (inactive) | 98.8% | -27.9% (inactive) | 133% | 0.00555 | 0.614 | 0.00363 | -5.26% (inactive) | -0.423 (inactive) | -0.00013 (inactive) | 0.00573 (inactive) | inactive | 9.16% (inactive) | 13.4% (inactive) | 8.92% (inactive) |
| CN(C(=O)C(Cl)Cl)c1ccc(OC(=O)c2ccco2)cc1 | 579 | -1.8% (inactive) | -17.3% (inactive) | 101% | -123% (inactive) | 112% | 0.253 | -0.205 | -0.332 | 15.3% (inactive) | -0.508 (inactive) | -6.7e-05 (inactive) | 0.00492 (inactive) | inactive | -2.16% (inactive) | 21.3% (inactive) | 44.8% (inactive) |
| CN(C1CCS(=O)(=O)C1)S(=O)(=O)c1cccc2nsnc12 (stereo not given) | 506 | -15.3% (inactive) | -7.5% (inactive) | 117% | -64.1% (inactive) | 135% | 0.217 | 0.807 | -0.289 | -16.8% (inactive) | -0.513 (inactive) | -6.5e-05 (inactive) | 0.00498 (inactive) | inactive | 19.4% (inactive) | 15.8% (inactive) | 14.5% (inactive) |
| O=C1NC(c2cccs2)Nc2ccccc21 (stereo not given) | 600 | -16.1% (inactive) | 14.1% (inactive) | 130% | -3.3% (inactive) | 140% | -1.25 | -1.7 | 1.79 | 1.12% (inactive) | -0.292 (inactive) | -3.3e-05 (inactive) | 0.00756 (inactive) | inactive | 15.5% (inactive) | -3% (inactive) | 0.34% (inactive) |
